Data taken from PMC5540273 (PLoS ONE, 2017).

Each compound was assayed on T1, SNARK. Conditions: concentration: 1 μM, replicates: in singlicate; n = 1.
T1 construct: gene NUAK2
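Note: KINOMEscan kinase panel screen.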

Compound	%Inh
CCn1c(-c2nonc2N)nc2c(C#CC(C)(C)O)nc(OC[C@H](N)c3ccccc3)cc21 [GSK943949]	92.8%
Cc1cccc(NC(=O)Nc2ccc(Oc3ncnc4ccn(C)c34)cc2)c1	0%
O=C(Nc1cccc(Oc2ccc3nc(NC(=O)C4CC4)cn3n2)c1)c1ccccc1C(F)(F)F	0%
O=C(Nc1ccccc1F)NC1CCN(c2ccnc(Nc3ccc(F)cc3)n2)CC1 [GSK1379800]	0%
NCCCC(NC(=O)c1cc(Br)c(-c2ccnc3[nH]ccc23)s1)c1ccccc1.O=C(O)C(F)(F)F.O=C(O)C(F)(F)F (stereo not shown) [GSK1287544]	88%
COc1cccc(C(=O)Nc2cccc(Oc3ccc4nc(NC(=O)C5CC5)cn4n3)c2)c1	5%
COC(=O)Nc1nc2cc(Oc3ccc(NC(=O)Nc4cc(C(F)(F)F)ccc4F)cn3)ccc2[nH]1.Cl.Cl [GW681170]	14%
Cc1ccc(C(=O)Nc2ccc(Nc3ccnc4cc(-c5nccs5)ccc34)cc2O)cc1.Cl [GW494702]	10%
CCc1ccc(-c2ccc3c(c2)-c2c(cnn2C)S(=O)(=O)N3C)cc1	8%
CN(C)S(=O)(=O)c1cc(-c2ccc3nccc(-c4cccc(S(N)(=O)=O)c4)c3c2)cnc1N [GSK1669921]	22%
COc1cccc(NC(=O)NC2CCN(c3ccnc(Nc4cc(OC)c(OC)c(OC)c4)n3)C2)c1 (stereo not shown) [GSK1379763]	33%
O=c1[nH]cc(-c2ccc(N3CCOCC3)cc2)c2sc(-c3cn[nH]c3)cc12 [GSK2276055]	15%
COc1cc(Nc2nccc(N3CCC(NC(=O)Nc4cccc(C(C)=O)c4)C3)n2)cc(OC)c1OC (stereo not shown) [GSK1379753]	21%
CN1CCN(CCCNc2nccc(-c3c(-c4ccc(F)cc4)nn4cc(C(F)(F)F)ccc34)n2)CC1 [GW621581]	0%
c1ccc(-c2cnc3nccnn23)cc1 [AH20685]	0%
Cc1ccc(C(=O)N2CC[C@@H](O)C2)cc1-n1c(C)cc(OCc2ccc(F)cc2F)c(Br)c1=O	0%
C[C@@H](Oc1cc(-n2cnc3cc(-c4ccnc(NCCS(C)(=O)=O)c4)ccc32)sc1C(N)=O)c1ccccc1Cl [GSK907232]	95.4%
Cl.c1ccc(-c2ccc3c(Nc4ccc5[nH]ncc5c4)ccnc3c2)nc1 [GW440137]	20%
Oc1cc(Nc2ccnc3cc(I)ccc23)ccc1F [GW552771]	0%

Compound	%Inh
Nc1n[nH]c2cnc(-c3ccccc3)cc12 [SB-642124]	60%
COc1cc(Nc2nccc(N3CCC(NC(=O)c4cc5ccccc5s4)C3)n2)cc(OC)c1OC (stereo not shown) [GSK1379760]	20%
C[C@@H]1CC[C@@H](C(=O)Nc2ccccc2)CN1c1cc(-c2ccc3c(N)n[nH]c3c2)nc(N)n1 [GSK2286062]	11%
Nc1ncc(-c2cccnc2)c2scc(-c3ccc4c(c3)CCN4C(=O)Cc3ccccc3)c12 [GSK683281]	4%
Cc1ccc(F)c(C(=O)Nc2cccc(-c3nn4ccccc4c3-c3ccnc(Nc4cccc(F)c4)n3)c2)c1F [GSK361061]	11%
O=C(Nc1cccc(-c2nn3ncccc3c2-c2ccnc(Nc3ccccc3)n2)c1)c1c(F)cccc1F [GSK198271]	32%
CC(C)c1nc(-c2cccc(NS(=O)(=O)c3c(F)cccc3F)c2F)c(-c2ccnc(Nc3ccc(N4CCOCC4)nc3)n2)s1 [GSK2008607]	29%
COc1cc(Nc2ncc3c(C)nc(-c4cc5ccccc5[nH]4)n3n2)cc(OC)c1OC [GW869516]	9%
COCCOCCOc1cc2ncc3c4ccc(C#N)cc4[nH]c3c2cc1OC	83%
O=C(O)C(F)(F)F.O=C(O)C(F)(F)F.O=c1[nH]ccc2nc(N[C@@H]3CCCNC3)nc(Nc3ccc(S(=O)(=O)N4CCOCC4)cc3)c12 [GSK2177277]	99.6%
Cc1cccc(Nc2nc(N[C@H]3CCNC3)ncc2C(N)=O)c1.Cl [GSK2197149]	34%
COc1cc(Nc2nccc(-c3c(-c4cccc(NC(=O)c5c(F)cccc5F)c4)nn4ncccc34)n2)cc(OC)c1OC [GSK327238]	95.2%
O=C(Nc1n[nH]c2cc(-c3ccoc3)ccc12)C1CC1 [SB-738481]	25%
O=C(Nc1cccc(-c2nn3ccccc3c2-c2ccnc(Nc3cccc(C(F)(F)F)c3)n2)c1)c1c(F)cccc1F [GSK292658]	9%
COC(=O)Nc1nc2ccc(Oc3ccc(NC(=O)Nc4cc(C(F)(F)F)ccc4F)cc3)cc2n1C.Cl [GW692089]	17%
Fc1ccc(-c2ncn(C3CCNCC3)c2-c2ccnc(Oc3ccc(-c4ccccc4)cc3)n2)cc1 [SB-245391]	16%
COc1cc(Nc2nccc(-c3c(-c4cccc(NC(=O)c5c(F)cccc5F)c4)nn4ccccc34)n2)cc(OC)c1OC [GSK323521]	40%
O=C(Nc1cccc(-c2nn3ccccc3c2-c2ccnc(Nc3cccc(F)c3)n2)c1)c1c(F)ccc(F)c1Cl [GSK357952]	4%
